The structures appear in SMILES notation.

This note sets out measurements from ChEMBL document CHEMBL1157539, “Thousands of chemical starting points for antimalarial lead identification” (Nature, 2010).

For this experiment, the system named is Plasmodium falciparum. The experiment in a line: GSK_TCMDC: Inhibition of Plasmodium falciparum 3D7 in whole red blood cells, using parasite LDH activity as an index of growth. Test compounds present at 2uM. It is filed as functional.
Molecule `O=C(Nc1cc(Cl)ccc1O)c1cc(-c2ccccc2O)no1` yielded an Inhibition of 95%. Then `Cl.O=C(/C=C/c1ccc(Cl)c(Cl)c1)N1CCC(CCN2CCC(c3c[nH]c4cnccc34)CC2)CC1`, with 100%; and `CCc1ccc(C2CCN(CCCCNC(=O)c3ccc(-c4ccc(C#N)cc4)cc3)CC2)c(OCCO)c1.Cl`, with 94%.

In the case of `Br.COc1ccc2c(c1)CCCC2C(C)NCC(O)c1cccc(C(F)(F)F)c1` (stereo not given), the Inhibition worked out at 99%. Take `COc1cccc(CCc2ccc(O)c3c2C[C@H]2C[C@H]4[C@H](N(C)C)C(O)=C(C(N)=O)C(=O)[C@@]4(O)C(O)=C2C3=O)c1.Cl`: the Inhibition stood at 93%. Molecule `O=C(N[C@@H](CC1CCCCC1)C(=O)NCCc1ccc(Cl)c(Cl)c1)c1ccc(O)c(-c2ccc(Cl)c(Cl)c2)c1` displayed an Inhibition of 100%. The result for `CO/C(=C\C=C\c1cc2cc(Cl)c(Cl)cc2[nH]1)C(=O)NCCCN1CCN(C2CCCCC2)CC1` reads 99%; that for `Cc1cc(N)c2cc(NC(=O)/C=C/c3ccccc3)ccc2n1`, 100%. Then `Fc1ccc(Nc2ccnc3cc(-c4cccc(CN5CCCCC5)c4)ccc23)c(Cl)c1`, with 91%; and `CCN1CCN(Cc2c(O)ccc3c(=O)c(Oc4cc(C)cc(C)c4)c(C(F)(F)F)oc23)CC1`, with 96%; and `CN(c1ccccc1)S(=O)(=O)c1cccc(NC(=O)c2ccc(-n3ccnc3)c([N+](=O)[O-])c2)c1`, with 83%. The molecule `N[C@@H](Cc1cc(I)c(Oc2ccc(O)c(Cl)c2)c(I)c1)C(=O)O` gave an Inhibition of 96%.

`COc1ccc(-n2ccnc2SCC(=O)Nc2cccc(C(F)(F)F)c2)c(OC)c1` showed an Inhibition of 98%. The result for `Cc1[nH]c(C)c(-c2ccc(-c3ccccc3Cl)nc2)c(=O)c1Br` reads 97%; that for `CCOc1ccc(C(=O)Nc2nonc2-c2ccc(OC)c(OC)c2)cc1`, 95%; that for `CCCc1cnc2nc(N)nc(N)c2c1C`, 93%. Then `O=C(NCC1CCC1)c1cnc(Nc2cccc(Cl)c2)nc1N1CCC1`, with 98%. The result for `CC1CN(C(=O)c2sc3ccccc3c2Cl)CC(C)O1` (stereo not given) reads 100%; that for `C=CCNS(=O)(=O)c1ccc(NC(=O)C(C)Oc2ccc([N+](=O)[O-])cc2)cc1` (stereo not given), 100%; that for `COc1cc2nc(N3CCC(CNC(=O)/C=C/c4ccccc4F)CC3)nc(N)c2cc1OC.Cl`, 100%. `COc1c(C2CCN(CCCCNC(=O)c3ccc(-c4ccc(C#N)cc4)nc3)CC2)ccc2c1CCCC2` gave an Inhibition of 95%. Then `CC(C)CC(C)NC(=O)C1Cc2c([nH]c3ccc(F)cc23)C2(CCN(Cc3ccccc3)CC2)N1` (stereo not given), with 97%; and `CC(C)c1ccc(S(=O)(=O)Nc2cccc(CCN3CCC(N4CCCCC4)CC3)c2)cc1`, with 100%; and `Cl.O=C(Nc1ccc2c(c1)CCNCC2)c1ccc(-c2ccc(Cl)cc2)cc1`, with 96%. Then `CS(=O)(=O)c1ccc(CNCc2cccc(-c3cccc(-c4nc5ccccc5[nH]4)c3)c2)cc1.O=C(O)C(F)(F)F`, with 100%; and `Fc1ccc2[nH]c(-c3cccc(-c4cccc(CNCCc5ccncc5)c4)c3)nc2c1.O=C(O)C(F)(F)F`, with 100%; and `CN(CCN)Cc1cccc(-c2cccc(-c3nc4cc(F)ccc4[nH]3)c2)c1.O=C(O)C(F)(F)F`, with 95%.

Consider `COC(=O)Nc1ccc(-c2ccc(C(=O)NC3CCN(C[C@H](O)c4ccnc5ccc(OC)cc45)CC3)cc2)c(C)c1`, for which the Inhibition was determined as 100%. The result for `CC(C)N1CCN(c2ccc(OCCCCN3CCN(c4cccc(Cl)c4Cl)CC3)cc2Cl)CC1.Cl` reads 89%.

As for `Cc1cc(NCCCCCCCCNc2cc(C)nc3ccccc23)c2ccccc2n1.Cl`, the Inhibition turned out to be 100%.

Consider `O=C(Nc1ccc(CCNCc2ccccc2)cc1)Nc1ccc(OC(F)(F)F)cc1.O=C(O)C(F)(F)F`, for which the Inhibition is listed as 100%. Take `O=C(/C=C/c1ccc(Cl)c(Cl)c1)NCCCCCCN1CCN(C(=O)Nc2ccc(Cl)c(C(F)(F)F)c2)CC1`: the Inhibition is 99%. As for `CN(C)C(=O)n1cnc(S(=O)(=O)N(C)c2ccc(Cl)cc2)n1.Cl`, the Inhibition is 88%. The result for `O=C(NCc1ccc(Cl)c(Cl)c1)c1ccc(C2CCCN(Cc3ccc4[nH]cnc4c3)C2)cc1` (stereo not given) reads 100%; that for `CCCCC(CC)CN1C(=O)C(c2ccccc2)(c2ccccc2)N=C1N.O=CO` (stereo not given), 94%. The result for `Cl.OC(c1ccccc1)C1CN(CCC2CC3CCC2C3)CCC1(O)c1ccccc1` (stereo not given) reads 97%. Take `CCN(CC)/C(=N\CCCCCC/N=C(\NC(=N)c1ccc(Cl)cc1)N(CC)CC)NC(=N)c1ccc(Cl)cc1`: the Inhibition is 97%. Then `Cc1cccc2nc(-c3ccc(-c4cccc(NC(=O)Nc5ccccc5)c4)cc3)[nH]c12`, with 100%; and `CC(O)C1CCCCN1C(=O)c1cccc(-c2cccc(-c3nc4cc(C(F)(F)F)ccc4[nH]3)c2)c1` (stereo not given), with 100%; and `O=C(O)C(F)(F)F.c1cc(CNCCc2ccncc2)cc(-c2csc(-c3nc4ccccc4[nH]3)c2)c1`, with 100%.
